Laboratory results published in PubChem BioAssay (NCI).
Compounds without any hit were thinned out: in the full panel of roughly 79,000, 15% have a hit. Cut-off read from the data, not from the text of the source: active = growth inhibition above about 70%; inactive = the rest.

Tests used:
[1] = NCI Yeast Anticancer Drug Screen. Data for the rad50 strain (AID 155);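 note: 0% = growth of vehicle-only cultures of the same strain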; details: S. cerevisiae rad50 strain growth inhibition; at 50.0 µM; stronger effect = higher value
Summary of the method: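 Genetically altered yeast (DNA repair pathway); compound treatment; growth inhibition vs vehicle ctrl.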

[2] = NCI Yeast Anticancer Drug Screen. Data for the mec2-1 strain (AID 157); details: S. cerevisiae mec2-1 strain, at 50.0 µM, stronger effect = higher value
Summary of the method: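 Using mec2-1 yeast: add compound, measure growth, express inhibition versus vehicle-treated cultures.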

[3] = NCI Yeast Anticancer Drug Screen. Data for the sgs1 mgt1 strain (AID 161);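 note: 0% = growth of cultures given vehicle only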; details: S. cerevisiae sgs1 mgt1 strain, at 50.0 µM, stronger effect = higher value
Summary of the method: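 This yeast growth screen uses a strain with defined DNA-repair lesions; compound-treated growth is compared with vehicle-treated growth.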

[4] = NCI Yeast Anticancer Drug Screen. Data for the cln2 rad14 strain (AID 165);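 note: 0% = growth equal to vehicle treated cultures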; details: S. cerevisiae cln2 rad14 strain, at 50.0 µM, stronger effect = higher value
Summary of the method: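 Yeast strain cln2 rad14, bearing defects in cell cycle control and DNA repair, serves as the test system; values reflect growth inhibition compared with vehicle.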

[5] = NCI Yeast Anticancer Drug Screen. Data for the bub3 strain (AID 167); details: S. cerevisiae bub3 mutant strain, at 50.0 µM, stronger effect = higher value
Summary of the method: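 Yeast carrying a defined mutation is treated with each compound, and growth is compared with that of vehicle-exposed cells to give inhibition.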

[6] = NCI Yeast Anticancer Drug Screen. Data for the mlh1 rad18 strain (AID 175); details: S. cerevisiae mlh1 rad18 strain growth inhibition; at 50.0 µM; stronger effect = higher value
Summary of the method: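 Steps: expose repair-defective yeast to compound; measure growth; express inhibition against vehicle-treated controls.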

Measured: growth inhibition

COC(=O)c1cc2ccc(O)c(O)c2cn1
inactive: [1] 41.1% | [2] 25.8% | [3] 60.3% | [4] 18.9% | [5] 62.4% | [6] 24.9%

CC(=O)Oc1cc2c(c3ccccc13)CCC2=O
inactive: [1] 13.4% | [2] 7.2% | [3] -7.85% | [4] -0.9% | [5] 20.4% | [6] 6.05%

OCCNc1ncnc2[nH]ncc12
inactive: [1] 2.75% | [2] -6.1% | [3] -20.6% | [4] -21.8% | [5] -24.2% | [6] 5.55%

O=C(Nc1nnc(C(F)(F)F)s1)c1c(F)cccc1F
inactive: [1] 7.75% | [2] 16.7% | [3] 24.9% | [4] 19.5% | [5] 37% | [6] 30.1%

Cc1cc(OCCN(C)C)cc(C)c1Cl
inactive: [1] -2% | [2] -0.75% | [3] 25.1% | [4] 37.6% | [5] -16.9% | [6] 8.8%

C/C=C(/C)C1(O)CCCCC1O (configuration not stated)
inactive: [1] -4.2% | [2] 1.15% | [3] 1.2% | [4] -2.7% | [5] -4% | [6] -11.3%

Cc1ccc(Sc2cccc3c2C(=O)c2c(Sc4ccc(C)cc4)cccc2C3(Br)c2ccccc2)cc1
inactive: [1] 13.9% | [2] -8.95% | [3] -2.95% | [4] -27.2% | [5] -0.15% | [6] 0.1%

COc1cccc(NC(=O)NCCN(C)c2ccccc2)c1
inactive: [1] -5.7% | [2] 38.5% | [3] 21.1% | [4] -17.2% | [5] 23.1% | [6] 27.2%

COc1cccc2c1C(=O)c1c(O)c3c(c(O)c1C2=O)C[C@@](O)(/C(C)=N\NC(=O)CCC(N)C(=O)O)C[C@@H]3OC1CC(N)C(O)C(C)O1 (some centres not stated) (tested in a mixture with another compound)
inactive: [1] -30.9% | [2] -57.9% | [3] 0.65% | [4] -6.05% | [5] -25.8% | [6] -46.7%

COc1cc(C2CC(C)(N3CCCC3)Oc3cc4c(cc32)OCO4)cc(OC)c1OC (configuration not stated)
inactive: [1] 1.2% | [2] -1.6% | [3] 9.5% | [4] -47.4% | [5] -11.8% | [6] 5.95%

Cc1nnc(-c2cn(C3OC(CO)C(O)C3O)c3ncnc(N)c23)nc1C (configuration not stated)
inactive: [1] 6.2% | [2] 15.9% | [3] 1% | [4] 0% | [5] -4.1% | [6] 8.9%

N#CCc1nc(-c2cc3ccccc3oc2=O)cs1
inactive: [1] 31.4% | [2] 16.3% | [3] -12.4% | [4] 3.7% | [5] 0.75% | [6] -57%

[O-][N+](=Nc1ccccc1Cl)c1ccccc1Cl
inactive: [1] 44% | [2] 16% | [3] 62.7% | [4] 4.15% | [5] 28.2% | [6] 31.2%

COC1OC(C)CC(O)C1O (configuration not stated)
inactive: [1] 5.3% | [2] -7.05% | [3] 14.7% | [4] -57.6% | [5] 2.7% | [6] -37.8%

CC1=C(CCC(=O)O)c2cc3nc(cc4[nH]c(cc5[nH]c(cc1n2)c(C)c5C(C)O)c(C)c4C(C)O)C(C)=C3CCC(=O)O (configuration not stated)
inactive: [1] 12.4% | [2] 5.2% | [3] 7.7% | [4] 29.8% | [5] 21.6% | [6] 1.65%

O=C(NC1C=Nc2ccc(Cl)cc2NC1=O)c1ccc(Cl)cc1 (configuration not stated)
inactive: [1] 18% | [2] 20.9% | [3] 31.4% | [4] 23.6% | [5] 6.95% | [6] 31.6%

C/C=C1\CN2CCc3c([nH]c4ccccc34)C2CC1CC(=O)N(C)C (configuration not stated)
inactive: [1] 0.9% | [2] -7.75% | [3] -20.6% | [4] -1% | [5] 1.6% | [6] -5.95%

NC(C1SCCS1)C(O)C(O)C(O)CO (configuration not stated)
inactive: [1] -5.55% | [2] -27.6% | [3] -1.9% | [4] -3.7% | [5] 3.1% | [6] -3.95%

CCOC(=O)c1sc(SC)nc1NC(=O)c1ccc([N+](=O)[O-])cc1
inactive: [1] -13.4% | [2] -8.55% | [3] -53% | [4] -1.3% | [5] -20.5% | [6] -3.85%

COc1ccc(N=C2C(=Nc3ccc(OC)cc3)N(S(=O)(=O)c3ccccc3)C(=S)N2c2ccc(OC)cc2)cc1
inactive: [1] -11.8% | [2] -35% | [3] -35.5% | [4] -23.9% | [5] 0.2% | [6] -26.1%

OCc1ccc2ccc3ccc(CO)nc3c2n1
inactive: [1] 14.4% | [2] 15.4% | [3] 5.6% | [4] -25.4% | [5] 15.4% | [6] 13.9%

COc1cc2c(c(OC)c1OC)-c1ccc(OC)c(=O)cc1[C@@H](NC(=O)c1ccccc1)CC2
inactive: [1] 11.7% | [2] 7.15% | [3] 18.7% | [4] -0.05% | [5] 14.2% | [6] 18.9%

O=C1[C@@H](c2ccc(Cl)cc2)[C@H]2CC=C[C@H]2N1O
inactive: [1] 8.65% | [2] -21.4% | [3] -13.8% | [4] 15.4% | [5] -13.4% | [6] -2.25%

Cc1cc(OC(C)C)cc(C)c1C(=O)OCC(C)N1CCCC1 (configuration not stated)
inactive: [1] 11.8% | [2] -8.2% | [3] 19.9% | [4] 5.35% | [5] -4.9% | [6] 11.2%

Cn1c(CC(O)(C(F)(F)Cl)C(F)(F)Cl)cc(=O)n1-c1ccccc1
inactive: [1] 41.6% | [2] 1.3% | [3] 8.7% | [4] 6.25% | [5] 7% | [6] 7.2%

CC(=O)Nc1cc(Cl)cc2[nH]c(C)nc12
inactive: [1] 17.1% | [2] -3% | [3] -0.6% | [4] -0.25% | [5] 12.8% | [6] 37.4%

NCCn1[nH]c(=O)c2ncccc2c1=O
inactive: [1] -59% | [2] -27.6% | [3] -4.45% | [4] -49.1% | [5] -6.6% | [6] -14.9%

CN1CCS(=O)(=O)NC(Cc2ccccc2)C(=O)N2CCCC2C1=O (configuration not stated)
inactive: [1] -6.5% | [2] -13.2% | [3] -4.5% | [4] 29.6% | [5] -11.7% | [6] -8.5%

CN(C)CCNC(=O)c1cccc2ccc(-c3ccncc3)nc12
inactive: [1] 6.15% | [2] 11% | [3] -20.7% | [4] -3.3% | [5] -19.9% | [6] -27.8%

O=C1c2ccccc2C(=O)N1c1ccc(Cl)cc1
inactive: [1] 3.5% | [2] 9.9% | [3] 12.6% | [4] 1.2% | [5] 22.8% | [6] 6.85%

Nc1ccc2ccc3ccccc3c2c1
inactive: [1] 50.8% | [2] 5.6% | [3] 43.4% | [4] 31.8% | [5] 27.5% | [6] 44.2%

CCCCC(C(=O)OCC)C(=O)OCC
inactive: [1] 5.9% | [2] 4.45% | [3] -6.35% | [4] -53% | [5] -2.75% | [6] -3.2%

O=C1C(Nc2ccccc2)=C(c2ccccc2)C(=O)N1c1ccccc1
inactive: [1] 1.15% | [2] -7.55% | [3] 0.7% | [4] -46.2% | [5] -11.8% | [6] -10.8%

COc1ccc2c(c1)CC[C@@H]1[C@@H]2CC[C@]2(C)C(=O)/C(=N/O)C[C@@H]12
inactive: [1] -15% | [2] 4.85% | [3] 1.85% | [4] -34% | [5] 31.5% | [6] -14.2%

O=[N+]([O-])c1ccc(CCCn2cnc3c(Cl)ncnc32)c([N+](=O)[O-])c1
inactive: [1] 15% | [2] 0.95% | [3] 7.95% | [4] -1.45% | [5] 1.2% | [6] -10.6%

COc1ccc(-n2cnc3c(cnn3C3OC(CO)C(O)C3O)c2=O)cc1 (configuration not stated)
inactive: [1] 8.7% | [2] 2.95% | [3] 8.45% | [4] 23.3% | [5] -4.25% | [6] 3.3%

COc1cccc(OC)c1/C=C1\N=C(c2ccccc2)OC1=O
inactive: [1] -1.4% | [2] -1.4% | [3] 2.55% | [4] -56.9% | [5] 5.55% | [6] -9.25%

CCCCN(C=O)c1ccccc1
inactive: [1] 3.15% | [2] 9.65% | [3] 2.95% | [4] 7.15% | [5] -8.45% | [6] 27.9%

C(=Nc1ccc2c(c1)Cc1ccccc1-2)c1ccc2c(c1)OCO2
inactive: [1] 8.75% | [2] -10.1% | [3] 9.75% | [4] -2.1% | [5] 3.05% | [6] 15.4%

Cn1c(=O)c2ncn(CC(O)COc3ccccc3)c2n(C)c1=O (configuration not stated)
inactive: [1] 2.15% | [2] 3.1% | [3] 11.8% | [4] -2.8% | [5] 25.9% | [6] 16.3%

Cn1c(=O)c2c(no[n+]2[O-])c2ccccc21
inactive: [1] 18.1% | [2] 15.7% | [3] 8.05% | [4] 14.1% | [5] 21.1% | [6] 22.4%

CC(=O)NCCCCCC(=O)N(C)C
inactive: [1] -32.6% | [2] -8.45% | [3] -16.8% | [4] -17.6% | [5] -3.3% | [6] -5.35%

COC(=O)c1noc2c1CSC1=C2CS(=O)(=O)c2ccccc21
inactive: [1] 16.4% | [2] 22% | [3] 30.4% | [4] 14.8% | [5] 17.2% | [6] 26.6%

COc1cc(-c2cc(OC)c(N=N/C(=N/Nc3ccc([N+](=O)[O-])cc3)c3ccc([N+](=O)[O-])cc3)cc2Cl)c(Cl)cc1N=N/C(=N\Nc1ccc([N+](=O)[O-])cc1)c1ccc([N+](=O)[O-])cc1
inactive: [1] 7.9% | [2] 9.65% | [3] -5.95% | [4] -21.2% | [5] -14.2% | [6] -13.8%

COc1cccc(/C(C=O)=C(\Cl)c2ccc(OC)c(OC)c2)c1
inactive: [1] 10.1% | [2] 9.55% | [3] 12.4% | [4] 6.7% | [5] 33.5% | [6] -8.3%

CCOC(=O)C1(Br)C(c2ccccc2)NC(=O)NC1(C)Br (configuration not stated)
inactive: [1] 9.15% | [2] -12.2% | [3] 0.6% | [4] 12.8% | [5] -1.75% | [6] -14.6%

OCC1COc2ccc(Cl)cc2O1 (configuration not stated) (tested in a mixture with another compound)
inactive: [1] -10.3% | [2] -7.3% | [3] 2.65% | [4] 16.8% | [5] 6.85% | [6] 4.8%
